Most compounds without a hit are left out; they make up all but 7.3% or so of the library.
NPC1 prom act: activators of NPC1 promoter | Potency, µM (highest dose often 9.22 µM), for the others: top-dose activation, hits mostly activators | actives 2.4% (n = 320,000) | Huh7 NPC1 promoter luciferase reporter, 24 h | AID 485313; note: % of control where 0% means no effect; nearly all actives have a fitted effect of over 60% in size
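Luminescence from an NPC1 promoter-driven luciferase reporter in stably transfected Huh7 cells was measured after 24 h compound treatment at 37 °C, followed by 10 min ambient incubation with luciferase detection reagent.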
SMN2 splice enh: SMN2 splice variant enhancement; HEK293 SMN2-luciferase splicing reporter, luminescence, 30-36 h; Potency, µM (top dose mostly 46.1 µM), without a hit: at the top dose activity change, positive = activation, usual class: activators; actives 2.8% (n = 210,000); AID 1458; note: % of control where 0% means no effect; nearly all actives have a fitted effect of over 55% in size
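HEK293 cells carry an SMN2 […]–luciferase reporter in which exon 7 inclusion puts luciferase in frame. Cells were plated 10-12 h before compound addition, then incubated 30-36 h at 37C. ONE-Glo luminescence was read; sodium butyrate at 4.5 mM final served as control.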
FLuc modulator: firefly luciferase modulation, counter-screen for miR-21 project; P08659; purified FLuc, Km substrates, luminescence inhibition; Potency, µM (highest dose often 57.5 µM), for the others: top-dose activity change, negative = inhibition, actives largely listed as inhibitors; actives 6.9% (n = 360,000); AID 588342;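 note: plate controls were vehicle for no effect and reference inhibitor for full effect; nearly all actives have a fitted effect of over 55% in size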
Target sequence (P08659 whole entry, looked up): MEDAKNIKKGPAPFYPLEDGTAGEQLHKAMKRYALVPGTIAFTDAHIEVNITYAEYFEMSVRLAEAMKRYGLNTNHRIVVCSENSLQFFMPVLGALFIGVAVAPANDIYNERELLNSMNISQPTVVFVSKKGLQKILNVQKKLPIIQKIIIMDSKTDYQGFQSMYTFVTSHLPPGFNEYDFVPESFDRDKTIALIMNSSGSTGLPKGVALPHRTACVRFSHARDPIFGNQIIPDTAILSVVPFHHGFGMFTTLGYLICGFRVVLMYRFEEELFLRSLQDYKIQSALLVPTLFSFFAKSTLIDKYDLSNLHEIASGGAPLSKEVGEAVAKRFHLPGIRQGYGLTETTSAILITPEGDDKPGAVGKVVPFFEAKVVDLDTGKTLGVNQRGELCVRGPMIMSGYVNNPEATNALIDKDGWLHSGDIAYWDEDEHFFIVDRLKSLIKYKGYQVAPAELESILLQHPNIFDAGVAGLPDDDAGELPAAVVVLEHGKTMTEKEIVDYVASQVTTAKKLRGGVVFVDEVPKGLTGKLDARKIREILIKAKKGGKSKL
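Purified P. pyralis luciferase (10nM final) with 10uM D-luciferin and 10uM ATP (Km levels) in 50mM Tris acetate pH 7.5, 10mM Mg acetate, 0.01% Tween-20, 0.05% BSA; qHTS 6-point titration, ~60 µM downward; luminescence read.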
Rab9 promoter act: Rab9 promoter activation | Huh7 Rab9 promoter-luciferase reporter, luminescence, 24 h | Potency, µM (doses to about 9.22 µM), for inactives: at the top dose activation, negative = inhibition, usual class: activators | actives 2.8% (n = 320,000); note: % of control where 0% means no effect; nearly all actives have a fitted effect of over 60% in size
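Rab9 promoter-driven luciferase in stably transfected Huh7 cells; 1500 cells/well rested 2 h, exposed to compound in DMSO for 24 h at 37 °C, 5% CO2. Luminescence read 10 min after adding luciferase reagent at ambient temperature.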
KinaseGlo FLuc: Kinase-Glo luciferase inhibition (counter-screen) | Q27757 | Kinase-Glo luciferase, ATP luminescence, 8 min | Potency, µM (titrated, usually from 38.3 µM), for the others: at the highest dose activity change, negative = inhibition, hits mostly inhibitors | actives 0.28% (n = 200,000); note: % is set by controls: 0 for no effect and ±100 for the full control effect; nearly all actives have a fitted effect of over 60% in size
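Recombinant Kinase-Glo luciferase, 10 uM ATP (linear range), luciferin; imidazole pH 7.2 / KCl / MgCl2 / Tween / BSA buffer; 8 min RT; luminescence.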
ELG1 genotox: induces genotoxicity in HEK293T cells with luciferase-tagged ELG1. HEK293T ELG1-luciferase reporter, luminescence, 16 h. Potency, µM (titrated, usually from 46 µM), without a hit: top-dose activity change, positive = activation, actives largely listed as activators. actives 1.3% (n = 330,000); note: % of control where 0% means no effect; nearly all actives have a fitted effect of over 60% in size
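Step 1: seed 2,000 HEK293T ELG1-luciferase cells per well. Step 2: add compound or DMSO, incubate 16 hr at 37 °C. Step 3: ONE-Glo, 30 min at room temperature, read luminescence.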
Starred values were filed as active, the others as inactive; u = inconclusive; x = no result shown; [ ] = another dose, or the depositor's remark. Calls come from the whole dose curve; as a rule, active = well fitted curve in the direction sought with a large enough effect; inconclusive = small, poorly fitted or top-dose-only effect, or another doubt; inactive = no such curve, though single readings can be large; an effect the other way counts as inactive or inconclusive. Potency is the fitted concentration of half-maximal effect.

SMILES | NPC1 prom act | SMN2 splice enh | FLuc modulator | Rab9 promoter act | KinaseGlo FLuc | ELG1 genotox
c1cc2c3c(cccc3c1)C(N1CCCCCC1)=N2 | 22% | -20% | 1% | -6% | -6% | 2%
Cc1ccc(OCC(=O)OC2=C(C(=O)c3ccccc3)N(C)S(=O)(=O)c3ccccc32)cc1 | x | -15% | 3% | x | x | x
O=C(/C=C/c1c(F)cccc1Cl)N1CCc2ccccc2C1 | 21% | x | 17µM* | 18% | x | 8%
COc1ccc(C(=O)Nc2nnc(Cc3ccc(OC)c(OC)c3)s2)c(OC)c1 | 14% | x | 27µM* | 15% | x | 12%
COc1ccc(N=Cc2c(O)[nH]c3ccccc23)cc1 | 1.6µM* | 13µM* | 2.7µM* | 1.6µM* | -5% | u
Cc1ccc(NC(=O)CCC(=O)N/N=C/c2ccc(O)cc2)cc1 | -1% | x | -15% | 2% | x | 2%
c1ccc(-c2nnnn2-c2ccccc2)cc1 | 0% | x | 1% | 3% | x | 0%
COc1ccc(/C(N)=N/OC(=O)CCC2CCCC2)cc1 | 1% | x | 5% | 9% | x | -1%
O=C(C1CCC(Cn2c(=O)c3sccc3n(Cc3ccccc3)c2=O)CC1)N1CCCCC1 (stereo unspecified) | x | x | -9% | x | x | x
Cc1ccc2nc(-c3cccc(NC(=O)c4cccc5ccccc45)c3)oc2c1 | x | -9% | 2.1µM* | x | x | x
COC(=O)CCC(=O)OC1(C)C(=O)C=C2C=C(CCCNC(=O)OC(C)(C)C)OC=C2C1=O (stereo unspecified) | x | 4% | x | x | 0% | x
O=C(Nc1ccccc1)Nc1cccc(Cl)c1 | u | 15% | 9.5µM* | 3.5µM* | -3% | u
Cc1ccc(NC(=O)CNC(=O)c2ccc(C)o2)cc1 | 3% | x | -7% | -1% | x | 3%
CC(C)(C)N1C(=O)c2ccc(C(=O)O)cc2C1=O | 0% | -6% | 4% | 0% | -1% | 0%
N/C(=N\OC(=O)Cc1cccs1)c1ccccc1 | u | -4% | 15µM* | 27% | -3% | u
C/C(=N\Nc1ccc(F)cc1F)c1ccc(N2CCOCC2)cc1 | u | u | 15µM* | u | 1% | u
O=C(N/N=C/c1ccccc1)c1ccc(-c2ccccc2)cc1 | 15% | x | -17% | u | x | 5%
Cc1ccc(-n2ncc3c2ncn2c(C)nnc32)cc1C | 2.5µM* | u | 5.4µM* | 2µM* | -20% | u
O=C1C(=Cc2cccs2)C(=O)c2ccccc21 | -1% | 5% | 4.8µM* | 10% | u | 10%
C=CCn1cccc(C(=O)Nc2ccc(OC)c(Cl)c2)c1=O | u | x | 19µM* | u | x | 9%
COc1ccc(/C=N/Nc2nc(N)cc(Cl)n2)cc1OC | 16% | 14% | 17µM* | 24% | -5% | 2%
CCn1c(C)nc2cc(C(=O)NNC(=S)Nc3ccc(Cl)cc3Cl)ccc21 | 3% | -8% | u | -1% | 1% | -4%
O=C(Nc1ccc(C(F)(F)F)cc1)c1ccccc1 | 2.8µM* | x | u | 2.5µM* | x | 18%
O=[N+]([O-])c1cccc(C2=N[C@@H](Cc3ccccc3)CO2)c1 | x | x | x | x | 0%[39.9 µM] | x
O=C(COc1ccc(Cl)cc1Cl)Nc1ccc(Cl)cn1 | 0.45µM* | 11µM* | 0.3µM* | u | -12% | 1.2µM*
SMILES | NPC1 prom act | SMN2 splice enh | FLuc modulator | Rab9 promoter act | KinaseGlo FLuc | ELG1 genotox
COc1cccc(Nc2ccc(N3CCCCC3)cc2)c1OC | 3.5µM* | x | u | 2.8µM* | x | u
N#Cc1c(/N=C/c2ccco2)sc2c1CCCCC2 | 0.79µM* | -10% | 0.17µM* | 3.5µM* | u | u
COC(=O)/C=c1/sc2nc3ccccc3n2c1=O | -4% | u | u | 1% | -10% | -2%
CCCc1cc(N2CCN(c3ccccc3F)CC2)n2cnnc2n1 | x | -38% | 1% | x | x | x
COc1ccc(CCNC(=O)Cn2nnc(-c3cccc(C(F)(F)F)c3)n2)cc1OC | x | 0% | -1% | x | x | x
CCC(C)NC(=O)c1ccc(NS(=O)(=O)c2ccc3[nH]c(=O)[nH]c3c2)cc1 (stereo unspecified) | 13% | x | 17µM* | 1% | x | u
COc1c(C)cccc1C(=O)Nc1ccc(N2CCOCC2)c(Cl)c1 | 1.6µM* | 11µM* | 6.7µM* | 3.2µM* | -7% | 8.2µM*
CCOC(=O)c1c(C)c(-c2ccccc2)n(CC(=O)NC2CCCCCC2)c1C | x | 16% | -19% | x | x | x
Cc1ccc(OCc2cc(C(=O)N3CCC(c4ccccc4Cl)C3)no2)cc1C (stereo unspecified) | u | x | 27µM* | u | x | u
Cc1ccc(NC(=O)c2nc(S(=O)(=O)Cc3ccccc3C)ncc2Cl)cc1C | -24% | x | 11µM* | -16% | x | -17%
Cc1cc(-c2nnco2)c(C)n1-c1ccccc1 | u | u | 12µM* | u | -2% | 11µM*
COC(=O)c1ccc2nc(NC(=O)C(C)C)sc2c1 | 2µM* | 5.6µM* | 8.5µM* | 1.1µM* | 1% | u
Cc1cc(C)n2c(Nc3ccc(C(C)C)cc3)c(-c3ccsc3)nc2n1 | x | 1% | 11µM* | x | x | x
CN(CC(=O)Nc1ccc2c(c1)CCC2)CC(=O)Nc1ccccc1Br | -6% | -20% | -10% | -2% | 0% | -4%
CSCC[C@@H](C(=O)Nc1ccc2c(c1)OCCO2)N1Cc2ccccc2C1=O | 9% | 20% | 19µM* | 5% | 1% | u
CCCCOc1ccc(C(=O)Nc2cc(-c3cn4cccnc4n3)ccc2OC)cc1 | x | x | -9% | x | x | x
C/C=C/C=C/C=O | x | 1% | x | x | x | x
